Among all 16,000 compounds or so, about 4,000 (25%) were called active. Not shown: some 26% with an inconclusive outcome. The call rests on the fitted dose curve; in most records, active means well fitted curve in the direction sought with a large enough effect; inconclusive means small, poorly fitted or top-dose-only effect, or effect the other way; inactive means no such curve, though single readings can be large or run the other way. These entries were drawn from the full list.

Data on 45 molecules can be found in PubChem BioAssay AID1851 (National Center for Advancing Translational Sciences (NCATS), 2009).
On the % scale 0 is the no-effect control and ±100 the full control effect.

The test deals with Cytochrome P450 2C9 (Homo sapiens) (UniProt P11712). Kind of test: Cytochrome panel assay with activity outcomes. The following applies: recombinant CYP, pro-luciferin dealkylation, luminescence, p450-cyp2c9; series mostly up to 57.1 µM; activity, negative = inhibition: at the top concentration.
Chain of Cytochrome P450 2C9 (Homo sapiens) (P11712 whole entry, looked up): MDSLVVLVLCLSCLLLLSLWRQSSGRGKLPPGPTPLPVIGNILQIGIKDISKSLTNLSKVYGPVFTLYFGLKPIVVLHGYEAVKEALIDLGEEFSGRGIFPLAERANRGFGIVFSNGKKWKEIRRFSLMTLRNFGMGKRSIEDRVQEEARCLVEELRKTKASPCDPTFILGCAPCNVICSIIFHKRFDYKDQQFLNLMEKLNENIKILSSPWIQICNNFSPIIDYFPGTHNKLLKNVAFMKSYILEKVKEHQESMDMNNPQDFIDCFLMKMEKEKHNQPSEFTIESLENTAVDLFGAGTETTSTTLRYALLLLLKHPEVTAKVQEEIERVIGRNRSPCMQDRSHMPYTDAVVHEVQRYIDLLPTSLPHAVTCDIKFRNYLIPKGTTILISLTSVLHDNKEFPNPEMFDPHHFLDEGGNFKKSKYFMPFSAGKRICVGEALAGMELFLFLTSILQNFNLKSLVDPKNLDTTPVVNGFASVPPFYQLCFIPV
`O=C(Nc1ccccc1)C(Cc1ccccc1)NC(=O)C12CC3CC(CC(C3)C1)C2` (stereo not given): the “activity, negative = inhibition” value was -27.7% (inactive).
With `COC(=O)N1CCC2(CC1)CCN(c1cccc(-c3ccccc3)c1)CC2`, the “activity, negative = inhibition” value was 10.7% (inactive).
With `Nc1ccc(S(=O)(=O)Nc2ccccn2)cc1`, the activity, negative = inhibition was 11.1% [at 25.6 µM] (inactive).
As usually defined, the AC50 is the concentration giving half of the maximal activity seen.
`CCOc1ccc(-n2c(C)nc3cc(C(=O)NCc4ccco4)ccc32)cc1`: the AC50 was 17.8 µM (active).
Same read-out and setting: then `C#CCn1c(S(=O)(=O)Cc2ccc(OC)cc2)nc(-c2ccccc2)c1-c1ccccc1`, with 2.82 µM (active); and `S=C(Nc1ccccc1)Nc1ccccc1C#Cc1ccccc1`, with 3.98 µM (active). `CN(C)C(=O)c1ccc(-c2nccc(NCc3cccs3)n2)cc1`: the activity, negative = inhibition was 10.6% [at 2.29 µM] (inactive).
As for `N#Cc1cccc(NC(=O)N2CC[C@@]3(CCCNC3)C2)c1`, the “activity, negative = inhibition” value is -22.5% (inactive).
Turning to `COc1cc(N2CCOCC2)ncn1`, the “activity, negative = inhibition” value is -23.1% (inactive).
As for `COCCn1c(=O)c(-c2ccccc2)nc2cnc(Oc3ccccc3)nc21`, the AC50 is 10 µM (active).
On the same count and under the same terms, for `COc1cccc(C(=O)n2c(SC)nc3cc4c(cc32)OCCO4)c1` the value was 20 µM (active); for `Cc1nn2c3c(cnc2c1-c1ccccc1)C(=O)CC(c1ccccc1)C3` (stereo not given), 10 µM (active); for `C/C(=N\NC(=O)c1ccccc1C)c1ccc(NC(=O)c2cccs2)cc1`, 14.1 µM (active).
Consider `CC(C)(C)C(=O)N1CCN(c2ccc([N+](=O)[O-])c(NCC3CCCO3)c2)CC1` (stereo not given), for which the AC50 is 12.6 µM (active).
On the same count and under the same terms, then `CS(=O)(=O)c1nc(-c2ccccc2)cc(-c2ccccc2)c1C#N`, with 0.282 µM (active); and `O=C(c1ccncc1)N1CCC2(CC1)CCN(c1ncccn1)CC2`, with 15.8 µM (active).
As for `Cc1cc(C)c(NC(=O)C2CCCN2C)c(C)c1` (stereo not given), the “activity, negative = inhibition” value is 1.9% (inactive).
Take `Oc1ccccc1C1Nc2cccc3cccc(c23)N1`: the AC50 was 8.91 µM (active).
Consider `CN(C)Cc1ccccc1-c1cncnc1NCc1cccs1`, for which the activity, negative = inhibition is -10.6% [at 2.29 µM] (inactive).
Take `CSc1nc(N)c2ncn([C@H]3O[C@H](COP(=O)(O)OP(=O)(O)O)[C@@H](O)[C@@H]3O)c2n1`: the AC50 result is “inactive”.
As for `O=C(O)[C@@H](O)[C@@H](O)[C@@H](O)[C@@H](O)C(=O)O` (tested in a mixture with another compound), the activity, negative = inhibition was -19.4% [at 25.6 µM] (inactive).
For `CC(C)C(CCNC(=O)CC(Cc1ccccc1)c1ccco1)c1ccco1` (stereo not given), the AC50 was 2.82 µM (active).
Consider `COc1ncc2ncc(=O)n(C)c2n1`, for which the “activity, negative = inhibition” value was 14.6% (inactive).
For `Cc1cnc(CNc2nc(-c3cccnc3)nc3ccccc23)cn1`, the activity, negative = inhibition was 16.9% [at 2.29 µM] (inactive).
For `COc1ccc(C(=O)N2CCC3(CCN(C)CC3)CC2)cc1`, the “activity, negative = inhibition” value is -6.61% (inactive).
On to `CC(=O)N1CCC2(CC1)CN(c1ccccc1)C2`, for which the “activity, negative = inhibition” value is -15% (inactive).
Regarding `C[N+]1(CCCC[N+]2(C)CCCCCCC2)CCCCCCC1`, the activity, negative = inhibition was -4.37% [at 11.4 µM] (inactive).
`CC(C)c1cccc2cc3c(nc12)-c1cccc(=O)n1C3`: the “activity, negative = inhibition” value is -23.4% (inactive).
In the case of `CO/N=C/c1ccc(N2CCN(C(=O)c3ccc(Cl)cc3Cl)CC2)c([N+](=O)[O-])c1`, the AC50 is 7.94 µM (active).
For the molecule `Cc1cccc(N(CC(=O)NCCSCc2ccco2)S(=O)(=O)c2ccccc2)c1`, the AC50 was 4.47 µM (active).
Take `Clc1cccc(C=NC=Nc2cccc(Cl)c2)c1`: the “activity, negative = inhibition” value was -9.46% (inactive).
`COC(=O)CC[C@@H](C)[C@H]1CC[C@H]2[C@H]3CC[C@H]4C[C@@H]5CC[C@@]4(C)C3(O5)[C@@H](Br)[C@@H](Br)[C@@]12C`: the AC50 was 2.51 µM (active).
For the molecule `COc1ccc(C(=O)n2c(SC)nc3cc4c(cc32)OCCO4)cc1`, the AC50 was 1.41 µM (active).
Take `C/C(=N/OC(=O)c1cccc(Cl)c1)c1nccs1`: the “activity, negative = inhibition” value was -18.8% (inactive).
The same measure, in the same setting: then `O=C(c1cnccn1)N1CCC2(CC1)CN(Cc1nccs1)C2`, with 18.6% (inactive).
For the molecule `S=C1SCN(C2CCCCCCCCCCC2)CN1C1CCCCCCCCCCC1`, the “activity, negative = inhibition” value is -14.2% [at 11.4 µM] (inactive).
Consider `CC(C)Cn1c(SCc2nc3ccccc3c(=O)[nH]2)nc2ccccc2c1=O`, for which the AC50 was 2 µM (active).
With `CCOc1cc(NC(=S)Nc2cccc(C)c2)c(OCC)cc1NC(=O)CC(C)C`, the “activity, negative = inhibition” value was -19.7% (inactive).
Regarding `C#C[C@@]1(O)CC[C@@H]2[C@@H]3CCC4=CC(=O)CC[C@@H]4[C@H]3CC[C@]21CC`, the activity, negative = inhibition is -23.8% [at 25.6 µM] (inactive).
For `COc1ncc2nc(-c3cccc(C#N)c3)c(=O)n(CCC#N)c2n1`, the AC50 result was “inactive”.
Take `COC(=O)C1=C(C)[C@@H](O)[C@@H](C)[C@H](c2c(OC)c(OC)c(C)c(OC)c2OC)O1`: the activity, negative = inhibition was -3.08% [at 11.4 µM] (inactive).
The same measure, in the same setting: then `CC(=O)N1CCC2(CC1)CN(c1ccccn1)C2`, with 5.68% (inactive); and `COc1ccc(NC(=O)N2CC3(CCN(C(=O)c4ccco4)CC3)C2)cc1`, with -17.3% (inactive); and `COCC(C)NCc1cccc(C)c1` (stereo not given), with 11.4% (inactive).
For the molecule `O=c1c(-c2ccccc2)nc2cnc(N3CCNCC3)nc2n1Cc1ccc(F)cc1`, the AC50 was 10 µM (active).
